Measurements from the supplement of paper PMC10981050.
Values joined by “and” are separate entries in the source; they are usually repeats but may differ in a detail not shown here. Identical values can stand only once.

Tests used:
Test in all cases: cell viability relative to vehicle control; higher = less cytotoxic
Settings in all cases: 10 µM
K562 = system: K562
Procedure, shortened: (§1)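 Four leukaemia lines, as CRISPR-edited mutant clones and isogenic wild-type clones, were tested against Selleck bioactive, kinase and epigenetic probe libraries after removal of identity-inconsistent compounds. Cells were exposed to a single 10 µM dose for 48 h, and CellTiter-Glo luminescence was then read. Viability was calculated relative to the on-plate vehicle control.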

MARIMO = system: MARIMO
Procedure, shortened: as §1

MOLM14 = system: MOLM14
Procedure, shortened: as §1

OCI-AML2 = system: OCI-AML2
Procedure, shortened: as §1

Row | SMILES | cell viability (K562; SRSF2 genotype: SRSF2 P95H/wt) | cell viability (K562; SRSF2 genotype: SRSF2 wt/wt) [%] | cell viability (MARIMO; SRSF2 genotype: SRSF2 P95H/wt) [%] | cell viability (MARIMO; SRSF2 genotype: SRSF2 wt/wt) [%] | cell viability (MOLM14; SRSF2 genotype: SRSF2 P95H/wt) [%] | cell viability (MOLM14; SRSF2 genotype: SRSF2 wt/wt) [%] | cell viability (OCI-AML2; SRSF2 genotype: P95H/wt) [%] | cell viability (OCI-AML2; SRSF2 genotype: wt/wt) [%]
1 | CC1OC2OC3C(OCC(O)C3O)OC(=O)C34CCC(C)(C)CC3C3=CCC5C6(C)CC(O)C(OC7OC(CO)C(O)C(O)C7OC7OCC(OC(=O)CC(C)(O)CC(=O)OC1C(OC1OCC(O)C(O)C1O)C2O)C(O)C7O)C(C)(CO)C6CCC5(C)C3(C)CC4O (configuration not stated) [Tubeimoside II] | 23.1% and 15.2% | 16.7 | 46.2 | 70.6 | 51.2 | 86.1 | 28.5 | 38.4
2 | Cc1cc(Nc2cc(CN3CCOCC3)c3nc(C)c(Cc4ccc(Cl)cc4F)n3n2)n[nH]1 | 88.8% and 88% | 84 | 73.1 | 110 | 19.7 | 16.5 | 34.7 | 53
3 | CC(=O)OC/C=C(/C)CCC=C(C)C [Neryl acetate] | 98.4% and 101% | 100 | 96.8 | 102 | 112 | 99.6 | 100 | 103
4 | COc1cc2c(cc1OC)CN(CCc1ccc(NC(=O)c3cc(OC)c(OC)cc3NC(=O)c3cnc4ccccc4c3)cc1)CC2 [Tariquidar] | 94.6% and 105% | 96.9 | 95.3 | 105 | 93.5 | 95.7 | 96.4 | 100
5 | C[C@@H]1CC[C@@]2(OC1)O[C@H]1C[C@H]3[C@@H]4CC=C5C[C@@H](O[C@@H]6O[C@H](CO)[C@@H](O[C@@H]7O[C@@H](CO)[C@H](O)[C@H]7O)[C@H](O)[C@H]6O[C@@H]6O[C@@H](C)[C@H](O)[C@@H](O)[C@H]6O)CC[C@]5(C)[C@H]4CC[C@]3(C)[C@H]1[C@@H]2C [Polyphyllin I] | 0.33% | 0.31 | 0.37 | 0.67 | 0.32 | 0.29 | 0.21 | 0.36
6 | Cn1cc(C[C@@H](N)C(=O)O)c2ccccc21 [Indoximod (NLG-8189)] | 95.8% and 103% | 95.7 | 98.4 | 103 | 103 | 98.9 | 102 | 104
7 | COc1ccc(O)cc1 [Mequinol] | 103% and 95.3% | 106 | 91.1 | 100 | 95.6 | 96.9 | 90.4 | 103
8 | O=C1Cc2ccccc2N1 [Oxindole] | 96.9% and 92% | 98.4 | 98.2 | 103 | 95 | 98.9 | 95.9 | 105
9 | O=C(c1ccc(C(=O)N2CCC(N3CCCC3)CC2)c(Nc2ccccc2)c1)N1CCC(N2CCCC2)CC1 | 94.7% and 87.5% | 84.1 | 81.1 | 92.7 | 89 | 89.4 | 93.8 | 89.4
10 | CN1CCN(S(=O)(=O)c2ccc(-c3cnc(N)c(C(=O)Nc4cccnc4)n3)cc2)CC1 | 72.1% and 61.7% | 73.6 | 76.7 | 114 | 40.6 | 42.1 | 30 | 63.3
11 | OC(Cn1cncn1)(Cn1cncn1)c1ccc(F)cc1F [Fluconazole] | 112% and 99.8% | 101 | 98 | 107 | 103 | 101 | 96.9 | 95.7
12 | Cc1[nH]c(=O)c(C#N)cc1-c1ccncc1 [Milrinone (Primacor)] | 102% and 97.3% | 94.1 | 96.1 | 93.1 | 98.8 | 99.1 | 101 | 96
13 | CN(N=O)C(=O)NC1C(O)OC(CO)C(O)C1O (configuration not stated) [Streptozotocin (STZ)] | 103% | 105 | 98.3 | 104 | 97.2 | 103 | 100 | 107
14 | CC(=O)OCC(CCn1cnc2cnc(N)nc21)COC(C)=O [Famciclovir (Famvir)] | 103% and 95.1% | 90.8 | 99.7 | 104 | 99.3 | 97.5 | 94.7 | 98
15 | Cc1onc(-c2c(F)cccc2Cl)c1C(=O)N[C@@H]1C(=O)N2[C@@H]1SC(C)(C)[C@@H]2C(=O)O [Flucloxacillin sodium] | 96.6% and 89.9% | 94.3 | 100 | 108 | 95.6 | 96.5 | 99.6 | 107
16 | COc1cc2c(cc1OC)[C@H]1[C@@H](C)c3ccc(OC)c(OC)c3CN1CC2 [Corydaline] | 84.4% and 88.8% | 86.6 | 83.2 | 82 | 89.4 | 90.9 | 73.8 | 79.1
17 | O=C(O)CCCCCCCC(O)C(O)CCCCCCO (configuration not stated) [Aleuritic Acid] | 105% and 100% | 97.5 | 107 | 112 | 98.4 | 107 | 97.2 | 101
18 | Cc1cc(F)c(Nc2ncnc3cc(OCc4ccccc4)ccc23)cc1O | 82.7% and 95.5% | 94.6 | 73.6 | 97.9 | 93.3 | 102 | 71.2 | 81
19 | C=C(C)[C@@H]1CC[C@]2(C(=O)O)CC[C@]3(C)[C@H](CC[C@@H]4[C@@]5(C)CC[C@H](O)[C@@](C)(CO)[C@@H]5CC[C@]43C)[C@@H]12 [23-Hydroxybetulinic acid] | 93.7% and 96.8% | 91.1 | 96.6 | 107 | 100 | 103 | 103 | 109
